Compound activity as filed in PubChem BioAssay.
HPGD block: blocks human HPGD enzyme activity; P15428; purified HPGD, NADH fluorescence kinetic, PGE2 substrate; Potency, µM, without a hit: at the top dose activity change, negative = inhibition, most hits filed as inhibitors; 150,000 compounds, 4.3% hits; AID 894; also: potency is read from the fitted curve at half-maximal effect
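NADH formation kinetics: reaction with 30 uM PGE2 and 1 mM NAD+ (final), 20 nM enzyme, Tris-HCl pH 8 with Tween 20, after 15 min compound preincubation at room temperature. Fluorescence change, last versus first of five reads.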
ALDH1A1 inh: ALDH1A1 (human) enzyme inhibition | P00352 | Purified ALDH1A1, NADH fluorescence, propionaldehyde substrate | Potency, µM (highest dose often 75.3 µM), for the others: at the top dose activity, negative = inhibition, most hits filed as inhibitors | 220,000 compounds, 7.3% hits | AID 1030;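 also: potency is read from the fitted curve at half-maximal effect; plate controls were no enzyme wells and a reference inhibitor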
Target sequence (P00352 whole entry, looked up): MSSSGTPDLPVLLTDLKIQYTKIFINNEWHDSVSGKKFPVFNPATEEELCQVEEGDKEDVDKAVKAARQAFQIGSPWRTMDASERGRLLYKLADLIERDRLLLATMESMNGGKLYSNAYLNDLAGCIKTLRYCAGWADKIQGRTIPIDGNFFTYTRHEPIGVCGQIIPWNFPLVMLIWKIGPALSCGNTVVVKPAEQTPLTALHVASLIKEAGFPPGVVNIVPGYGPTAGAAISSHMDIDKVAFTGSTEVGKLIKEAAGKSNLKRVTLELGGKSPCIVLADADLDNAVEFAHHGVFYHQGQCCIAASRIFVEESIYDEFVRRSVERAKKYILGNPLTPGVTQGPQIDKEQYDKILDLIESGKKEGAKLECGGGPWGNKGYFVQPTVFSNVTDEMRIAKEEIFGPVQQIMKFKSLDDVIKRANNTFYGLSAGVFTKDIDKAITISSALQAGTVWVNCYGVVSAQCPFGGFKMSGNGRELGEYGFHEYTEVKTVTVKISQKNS
PNC assembly inh: blocks assembly of the perinucleolar compartment | PC3M PTB-GFP, PNC prevalence imaging, 16 h; active compounds read low | activity change (PNC), negative = inhibition, % at 10 µM | 140,000 compounds, 3.1% hits;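 active = readout at or below -70, meaning at least 70% loss of cells showing the perinucleolar compartment, a nuclear body marking cancer cells; inconclusive = readout between -30 and a set limit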;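 also: plate controls were DMSO wells for no effect and camptothecin positive control wells for full effect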
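Compounds are pinned in duplicate onto adhered PC3M cells stably expressing GFP-tagged PTB and incubated 16 h at 37 C. Cells are then fixed, nuclei stained with Hoechst, and PNC-positive cells counted.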
Lamin A splicing: LMNA splicing modulation; 200,000 compounds, 0.01% hits; Potency, µM (series often up to 46.1 µM), for inactives: top-dose ratio change, negative = inhibition, hits mostly inhibitors; HeLa LMNA splicing GFP/RFP minigene ratio, 48 h; active = well fitted inhibition curve with a large enough effect in the signal ratio, with a control signal flat, not every such curve was filed as active; inconclusive = small, poorly fitted or top-dose-only effect, or effect the other way, or a change in a side signal; the % refers to the signal ratio; also: potency is read from the fitted curve at half-maximal effect
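S3 HeLa cells stably expressing lamin A-EGFP splicing minigene plus DsRed2, 600 cells/well, 48 h compound exposure at 37C. Laser-scanning cytometry; analysed as GFP (500-530 nm)/RFP (575-640 nm) total intensity ratio; 0.5% DMSO vehicle.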
ALOX12 inhib: blocks human 12-lipoxygenase activity | P18054 | purified 12-hLO, xylenol orange hydroperoxide absorbance | Potency, µM (highest dose often 57.1 µM), without a hit: at the highest dose activity change, negative = inhibition, actives largely listed as inhibitors | 150,000 compounds, 0.12% hits | AID 1452; active = well fitted inhibition curve with a large enough effect; inconclusive = small, poorly fitted or top-dose-only effect; also: potency is read from the fitted curve at half-maximal effect; nearly all actives have a fitted effect of over 55% in size
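Hydroperoxide output read as Fe(III)-xylenol orange absorbance, 573-to-405 nm ratio, after 30 min reaction with 40 uM arachidonic acid. Enzyme: 150 nM purified human 12hLO, 15 min compound preincubation; 25 mM Hepes pH 7.0, room temperature.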
Starred values were filed as active, the others as inactive; u = inconclusive; x = no result given; [ ] = dose if it differs, or a comment. Sampled rows, rich in hits. Any-hit rate of the full collection: about 10%. Unless noted, calls follow the shape of the dose curve; as a rule, active = well fitted inhibition curve with a large enough effect (not every such curve was filed as active); inconclusive = small, poorly fitted or top-dose-only effect, or another doubt; inactive = no such curve, though single readings can be large or run the other way. Unless noted, % is scaled to controls: 0 for no effect and ±100 for the full control effect.

SMILES	HPGD block	ALDH1A1 inh	PNC assembly inh	Lamin A splicing	ALOX12 inhib
CC(=O)NC(Cc1cccc(F)c1)C(=O)NC1CCN(c2nnnn2-c2ccccc2)CC1 (stereo unspecified)	x	1.4µM*	x	u	x
Cc1ccc(C(=O)CSc2nc(C)cc(C)c2C(N)=O)cc1	-2%	11%	-88*	u	0%
O=C(CSc1c[nH]c2ccccc12)NCC1CCCO1 (stereo unspecified)	4µM*	-5%	u	-2%	1%
COc1cccc2sc(N3CCN(c4nc5ccccc5s4)CC3)nc12	x	14µM*	u	3%	-7%
O=C(NNC(=S)Nc1ccc(Cl)cc1)c1ccccc1OC(F)F	-14%	20µM*	18	u	-3%
C=CCN(CC=C)C(=S)Nc1ccc2nsnc2c1	x	11µM*	x	-8%[9.22 µM]	x
CCOC(=O)N1CCN(CC(=O)c2ccc3c(c2)CCN3C(C)=O)CC1	-3%	25µM*	8	3%	1%
COC(=O)c1c(NC(=O)c2nc3ccccc3s2)sc2c1CCN(C(C)=O)C2	-29%	13µM*	35	-5%	5%
Fc1c(F)c(F)c(N/N=C/c2c[nH]c3ccccc23)c(F)c1F	-4%	32µM*	u	-28%	-2%
CCc1ccc(NC(=O)CN(c2ccc(Cl)cc2)S(=O)(=O)c2ccsc2C(=O)OC)cc1	x	x	x	-3%[46 µM]	x
COc1ccccc1C(=O)CSc1n[nH]c(N)n1	-23%	11µM*	-26	19%	-3%
CC(C)C1S/C(=N/N=C/c2ccco2)NC1=O (stereo unspecified)	13µM*	x	16	9%	-16%
Cc1ccc(Sc2ccc(NC(=O)CCl)cc2)cc1C	u	2µM*	-6	3%	-8%
COc1cccc(NC(=O)CSc2ncnc3c2oc2ccccc23)c1	-14%	-3%	-26	0%	-2%
Cn1c(=O)[nH]c(=O)c2c1nc(SCCN1CCCCC1)n2Cc1ccccc1	25µM*	u	u	-9%	-3%
Cc1ccsc1/C=C1/SC(=O)N(CC(=O)N2CCOCC2)C1=O	-19%	-61%	-11	-7%	-14%
Cc1ccc(CN(C(=O)COc2ccccc2[N+](=O)[O-])c2ccccn2)o1	x	x	x	-1%[46 µM]	x
C=CCOc1ccc2c(c1)c(=O)cc(C(=O)O)n2CC	x	-9%	x	8%[46 µM]	x
COC(=O)CCCCC(=O)OC	-1%	-6%	x	x	-1%
CCOc1ccccc1OCC(=O)Nc1ccc(S(=O)(=O)Nc2ncccn2)cc1	-16%	-2%	56	4%	6%
CC(=C/c1ccccc1)/C=N/n1c(-c2ccco2)n[nH]c1=S	5µM*	u	-26	u	u
CCOc1cc(/C=C(\C#N)C(=O)NCC2CCCO2)ccc1O (stereo unspecified)	u	28µM*	u	-10%	-5%
CCC(C)n1c(SCc2ccc(C(C)(C)C)cc2)nc2ccsc2c1=O (stereo unspecified)	x	x	x	-11%[46 µM]	x
COc1ccc(/C=N/NS(=O)(=O)c2ccccc2)cc1OS(=O)(=O)c1ccc(C)cc1	-4%	7.1µM*	-23	u	-10%
Cc1cc(C)c(NC(=O)CN2C(=O)c3cccnc3Oc3ccc(C)cc32)c(C)c1	x	x	x	20%[46 µM]	x
SMILES	HPGD block	ALDH1A1 inh	PNC assembly inh	Lamin A splicing	ALOX12 inhib
O=C1CC(NCc2ccco2)C(=O)N1CCc1ccccc1 (stereo unspecified)	-17%	-14%	1	2%	-2%
CCCN1Cc2cccc(C(=O)Nc3ccc4c(c3)OCO4)c2C1=O	-11%	-13%	11	9%	-10%
CN(CC(=O)OCC(N)=O)S(=O)(=O)c1ccc(Cl)cc1	x	6%	x	x	x
CC(=O)N1CCCc2cc(S(=O)(=O)NCc3ccc(OC(C)C)cc3)ccc21	x	x	x	4%[46 µM]	x
CCOC(=O)Cc1ccc(NC(=O)N2CCOc3ccc(C)cc32)cc1	x	x	x	-22%[46 µM]	x
O=S(=O)(c1ccc2c(c1)OCCO2)N(Cc1ccc(F)cc1)Cc1nnc(-c2cccs2)o1	4.5µM*	4µM*	-26	u	-3%
O=S(=O)(c1cccc(C(F)(F)F)c1)N(CCCN1CCOCC1)Cc1cccs1	-4%	13µM*	u	8%	-1%
Cc1oc(/N=C/c2c(O)ccc3ccccc23)c(C#N)c1C	-13%	35µM*	30	3%	-6%
CCCC(=O)NCCc1ccc(S(N)(=O)=O)cc1	-12%	4.5µM*	u	16%	4%
COc1ccc(S(=O)(=O)NC(C)CCc2ccccc2)cc1 (stereo unspecified)	x	0.63µM*	x	7%[9.22 µM]	x
COc1ccc(C(=O)N2CCN(Cc3ccc4c(c3)OCO4)CC2)cc1[N+](=O)[O-]	x	1.6µM*	x	x	x
Cc1ccc(N(C(=O)C2CCC(=O)N2)C2(C(=O)NC3CCCC3)CCCCC2)cc1 (stereo unspecified)	6%	-6%	-14	4%	0%
COCC(=O)N1CCC2(CCCN(c3cccc(-c4ccccc4)c3)C2)CC1	-23%	u	x	x	-23%
CCC(=O)C1=C(c2ccc(OC)c(OC)c2)N(C(=O)CC)n2c(CC)nnc2S1	x	x	x	-22%[46 µM]	x
O=C1c2ccccc2C(=O)C12OC2c1ccc(Cl)cc1 (stereo unspecified)	-20%	0.79µM*	40	u	u
O=C(c1csc2c1CCCC2)N1CCN(c2ccccc2)CC1	-7%	-13%	-80*	-4%	4%
COc1nc(NC23CC4CC(CC(C4)C2)C3)nc(OC)n1	-10%	25µM*	-7	u	-4%
Cc1nn(-c2ccc(N3CCCC3)nn2)c(C)c1CCC(=O)Nc1ccc(F)cc1F	x	x	x	19%[46 µM]	x
CCS(=O)(=O)N1CC(=O)N(c2ccc(Cl)cc2C)C(C)(C(=O)NC2CCCCCC2)C1 (stereo unspecified)	x	x	x	1%[46 µM]	x
CC1CCN(c2nc3c(c(=O)n(C)c(=O)n3C)n2CCSc2nc3ccccc3s2)CC1	-9%	u	20	6%	-3%
O=C1C2C3C=CC(C3)C2C(=O)N1Cc1ccccc1 (stereo unspecified)	7%	u	u	11%	1%
O=C(CP(=O)(O)CC(=O)c1ccccc1)c1ccccc1	x	8%	x	-7%[46 µM]	x
CCCCCCCCCCCCCCC[C@H](O)[C@H](N)CO	-10%	4%	x	u	-6%
COc1ccccc1C1CC(c2ccccc2)=NN1C(=S)Nc1ccccc1 (stereo unspecified)	x	-2%	x	x	x
COc1cccc(Cn2c(=O)c(CCc3ccccc3)nc3cnc(N4CCOCC4)nc32)c1	x	u	x	17%	x
CC1(O)N(CCC(=O)Nc2cccc(F)c2)C(=O)OC12CCCCC2 (stereo unspecified)	x	-6%	x	x	x
CN(C)C(=O)c1nc2ccc(Cl)cn2c1CN1CCCC(OCc2ccccc2)C1 (stereo unspecified)	x	3%	x	x	x
CCOC(=O)c1c(C)c(C(=O)NC(C)COC)c(C)n1C (stereo unspecified)	-6%	9%	u	-10%	2%
COc1ccc(C2C(C(=O)/C=C/c3ccco3)=C(O)C(=O)N2CCN2CCOCC2)cc1 (stereo unspecified)	x	20µM*	x	u	x
CC(C)(C)Nc1nc(Cl)nc(N(C#N)CN2C(=O)c3ccccc3S2(=O)=O)n1	x	9%	x	x	x
